Results published in PubChem BioAssay AID720597 (Broad Institute, 2013).
Potency and affinity values are given separately. Calls of active or inactive are those of the source.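 Rule for the calls: active = fitted half-maximal dose no more than twice the top valid tested dose, for compounds that lower signal; inconclusive = fit invalid, or curve flat with activity between -70 and -30; inactive = potency past limit, curve flat within ±30, or signal increasing.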

target: NAD-dependent protein deacylase sirtuin-5, mitochondrial (Homo sapiens) (UniProt Q9NXA8); assay: SIRT5 deacylase inhibitors, dose response, biochemical, fluorescence imaging, cherry-pick, set 6 (AID 720597); settings: Purified SirT5, succinyl-peptide-AMC/trypsin fluorescence; series mostly up to 15 µM; activity change, negative = inhibition: at the top concentration;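 note: lower AMC signal can also come from blocking the trypsin step; 0% = median of neutral control wells and -100% = median of positive control wells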
Sequence (Q9NXA8 whole entry, looked up): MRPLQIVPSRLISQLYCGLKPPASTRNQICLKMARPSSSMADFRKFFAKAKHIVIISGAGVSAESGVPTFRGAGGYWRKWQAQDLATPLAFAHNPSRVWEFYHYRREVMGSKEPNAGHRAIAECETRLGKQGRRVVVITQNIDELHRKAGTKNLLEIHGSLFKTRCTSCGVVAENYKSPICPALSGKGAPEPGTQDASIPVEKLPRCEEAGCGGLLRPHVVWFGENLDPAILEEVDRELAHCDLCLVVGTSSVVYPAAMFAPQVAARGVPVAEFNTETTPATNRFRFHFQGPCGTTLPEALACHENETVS

Activity change, negative = inhibition, inactive:
CC(C)NC(=O)Nc1ccc2c(c1)C(=O)N([C@H](C)CO)C[C@H](C)[C@H](CN(C)Cc1ccc(-c3ccccc3)cc1)O2 5.22%, COc1cccc(NC(=O)N2CC(=O)N3[C@H](C2)[C@H](c2ccc(C#CCC4CCCC4)cc2)[C@@H]3CO)c1 -16.2% [at 16 µM], COc1ccc(S(=O)(=O)Nc2ccc3c(c2)C(=O)N([C@@H](C)CO)C[C@H](C)[C@@H](CN(C)Cc2ccc(C(F)(F)F)cc2)OCCCC[C@@H](C)O3)cc1 -1.58%, O=C(CC1CC1)N1[C@@H](CO)[C@@H]2c3ccccc3N(S(=O)(=O)c3ccc(F)cc3)C[C@@H]21 -7.04%, COc1ccc(S(=O)(=O)N(C)C[C@H]2Oc3cc(C#CC4CCCC4)ccc3S(=O)(=O)N([C@@H](C)CO)C[C@@H]2C)cc1 7.83%, C[C@H](CO)N1C[C@H](C)[C@H](CN(C)S(=O)(=O)c2cccs2)Oc2c(NC(=O)C3CCCCC3)cccc2C1=O -21%, C[C@H]1CN([C@@H](C)CO)S(=O)(=O)c2ccc(/C=C/c3ccccc3)cc2O[C@@H]1CN(C)C(=O)NC1CCCC1 7.67%, CCC(=O)N(C)C[C@@H]1[C@@H](c2ccc(-c3ccccc3F)cc2)[C@H](CO)N1C(C)=O -1.46%, C[C@@H]1CN([C@@H](C)CO)C(=O)c2cc(NS(=O)(=O)c3ccccc3)ccc2O[C@@H](C)CCCCO[C@@H]1CN(C)S(=O)(=O)c1ccc(F)cc1 -29%, COc1ccc(CN(C)C[C@@H]2Oc3ccc(NC(=O)Nc4ccc(OC)cc4)cc3C(=O)N([C@@H](C)CO)C[C@H]2C)cc1 -0.857%, C[C@H](CO)N1C[C@H](C)[C@H](CN(C)C(=O)c2ccc3c(c2)OCO3)Oc2cc(/C=C/c3ccccc3)ccc2S1(=O)=O -4.94%, COc1ccc(-c2ccc([C@@H]3[C@H]4CN(C(=O)Cc5ccccn5)CC(=O)N4[C@H]3CO)cc2)cc1 -14.6%
